# Results reported in ChEMBL document CHEMBL4513216, “Probing the Open Global Health Chemical Diversity Library for Multistage-Active Starting Points for Next-Generation Antimalarials” (ACS Infect Dis, 2020).
# Screen size: about 69,000 compounds; about 8,600 (12%) showed an effect of 50% or more. What follows is part of a selection rich in strong results, with near analogues and random picks from the rest.
# Tested on: Plasmodium berghei
# Test: Screen against P. berghei liver stage (PbLuc), transformed with Luciferase, at 10uM
# Type: functional, HepG2
# Conditions: tested at 10 uM
row,Compound,INHIBITION [%]
1,CN(Cc1nnc(C2CC2)n1C)C(=O)c1ccnc(OC2CCC2)c1,-13.4
2,CC(C)c1cc(NC(=O)CN2CCNC(=O)C2)on1,20.6
3,CC(NC(=O)NCCCc1n[nH]c(N)c1C#N)c1ccc(F)cc1 (stereo unspecified),-25.8
4,Cc1c(C(C)N)cnn1-c1ccccn1 (stereo unspecified),-12.1
5,COc1ccc(C(=O)N2C[C@@H](O)[C@H](NCc3cnc(C)cn3)C2)cc1,35.15
6,CCCc1nc(CNc2nc(C)nc3oc(C)nc23)cs1,50.8
7,CNc1ccnc(N2C[C@H]3CC[C@@H](C2)N(CCOC)C3=O)n1,-144
8,Cc1cc(Br)oc1C(=O)N1CCCN(CC(N)=O)CC1,30.3
9,CC1CCN(C(=O)[C@@H]2C[C@H]3OCC[C@H]3N(Cc3ccoc3)C2)CC1,59
10,Cc1noc([C@@H]2C[C@H]3OCC[C@H]3N(Cc3cc(C)c(C)o3)C2)n1,57.9
11,Cc1cc(N2CCCN(c3ccnc(C)c3)CC2)ccn1,11.9
12,CSCC1CCN(C(=O)Cn2ncc(N3CCCCC3)cc2=O)CC1,40.7
13,CN(Cc1nc(-c2ccco2)no1)C1CCCN(c2cccnn2)C1 (stereo unspecified),20.1
14,Cc1cccc(NC(=O)c2[nH]nc(C(C)C)c2Br)n1,65
15,O=C(c1cc[nH]n1)N1CC[C@@H]2CN(Cc3cccnc3)S(=O)(=O)[C@@H]2CC1,76.4
16,Cc1ccsc1C(CNC(=O)c1cc(=O)c2ccccc2[nH]1)N(C)C (stereo unspecified),-38.6
17,CCN1CCN(C(=O)CCC2CCN(C(=O)CCSC)CC2)CC1,33.5
18,CNC(=O)C1CCCCN1C(=O)c1n[nH]c(=O)c2ccccc12 (stereo unspecified),8.53
19,CC1CN(CC(=O)NCc2ccccn2)CCN1Cc1nccn1C (stereo unspecified),-20.19
20,Cc1cc(C)nc(N2CCC(C(=O)Nc3n[nH]c(C)n3)CC2)n1,47.3
21,CSCCc1c(-c2ccccc2)ncn1CCNc1cccnc1,63.6
22,CC[C@H]1N(CC2CCOCC2)CCC[C@]12CCC(=O)N2,27.5
23,CCN1CCC(CC(=O)NCc2nc(C)cc(C)n2)CC1,69.9
24,Cc1cc(-c2cc(N)c(=O)n(CC(=O)NC3CCCC3)n2)c(C)o1,18.27

row,Compound,INHIBITION [%]
1,CC(=O)N1CCN(c2ccnc3c(F)cc(Br)cc23)CC1,40.6
2,CN(C)S(=O)(=O)N1C[C@@H]2COC[C@]2(COc2ccccn2)C1,11.5
3,COC(=O)c1cc(C)nc(N2CCN(Cc3cc(C(C)C)no3)CC2)n1,23.1
4,O=C1CO[C@H]2CN(Cc3cccc4[nH]ccc34)C[C@@H]2N1C1CCOCC1,26.8
5,CCN(C)CC(C)Cn1cnc(-c2ccccc2)c1C (stereo unspecified),-107
6,CCSCC(C)NCc1cc(-c2ccco2)on1 (stereo unspecified),13.7
7,Cc1cc(C(F)F)nn1CC(=O)NCc1nccn1C,8.32
8,COCCN(Cc1ccc(C)cc1)Cc1nccn1C,43.4
9,CC(C)CNc1nc(C(=O)/N=c2\[nH]nc(C(C)(C)C)s2)cs1,11.5
10,CS(=O)(=O)N1C[C@@H](Oc2ccccn2)[C@H]2OCCC[C@H]21,29
11,CC1N(c2cnn(C)c2)C(=O)COC12CCN(c1ncccn1)CC2 (stereo unspecified),58.3
12,CCC(=O)c1ccccc1NN1c2ccccc2C(=O)C1(C)OC (stereo unspecified),17.6
13,O=C1CC(c2ccccc2)C2(CCN(CC3CC3)CC2)N1 (stereo unspecified),31.2
14,N#CCCN(CCC#N)C(=O)CN(C1CC1)C1CCc2ccccc21 (stereo unspecified),-40.5
15,CCN1CC2(CCC1=O)CCN(C(=O)c1ccc(Cl)cc1O)CC2,36.8
16,CCN(CC)C(=O)NCCc1ccn(-c2ccccc2)n1,7.67
17,Nc1nnnn1NCc1cccc(Cl)c1Cl,61.5
18,Cc1ccc(C(=O)NS(C)(=O)=O)cc1-n1cccc1,5.23
19,COc1cc(N2CCC3(CC2)CN(CCO)c2ccccc23)ncn1,93.1
20,CN1CCCC(c2cccc(-c3cccc(C(F)(F)F)c3)n2)C1 (stereo unspecified),45.2
21,Cc1ccc(-c2noc(CN3CCn4c(nnc4C4CC4)C3)n2)cc1,-32.345
22,COCCN1C[C@@H]2CC[C@H]1CN(Cc1cc(=O)c3cc(C)ccc3[nH]1)C2,-23.5
23,Cc1noc(C)c1C(=O)N1CCCN(C)c2ccc(Cl)cc21,19.7
24,COCCN1CCO[C@@H]2CN(Cc3ccccc3OC)C[C@@H]2C1,2.4

row,Compound,INHIBITION [%]
1,CNC(=O)C1CCN(c2ncc3c(n2)CCN3c2ccccc2)C1 (stereo unspecified),-105
2,Cc1cc(CNc2cc(Cl)ccc2OCCS(C)(=O)=O)no1,48.1
3,Cn1cnc(S(=O)(=O)NCCCN2CCCC2=O)c1Cl,4.71
4,Cn1cc(CCNCc2cc(Br)c3c(c2)OCO3)cn1,37.6
5,Cc1nc(N(C)C)ncc1C(=O)N[C@H]1Cc2ccccc2[C@@H]1N,2.7
6,Cc1nn(C)c(Cl)c1C1CCCN1C(=O)c1csnn1 (stereo unspecified),10
7,CS(=O)(=O)NC1CCN(C(=O)NCc2cc[nH]n2)CC1,8.64
8,Cc1cccc(CN2C[C@@H]3C[C@H](C(=O)NCc4cccnc4)[C@H](C2)O3)c1,21.6
9,COc1ccc(CCC(=O)N(C(C)C)C2CCOCC2)cc1,-42.1
10,COCC(=O)N1CCC2(CC1)COC(COCc1ccccn1)C2 (stereo unspecified),33
11,O=C1CC2(CCN(S(=O)(=O)c3cccs3)C2)CN1c1ccccc1 (stereo unspecified),-0.104
12,COc1ccc2c(c1)CCCN2C(=O)NC1CCCCNC1=O (stereo unspecified),44.3
13,COc1cc(CNC(=O)Nc2nncs2)ccc1O,-73.6
14,Cc1cc(NC(=O)CN2CCCC2c2c(C)nn(C)c2Cl)on1 (stereo unspecified),-27.9
15,CC(C)n1cnnc1CNC(=O)c1cnn(Cc2ccccc2)c1,-24.4
16,CCCN1CCCn2c(nc(CNC(=O)N3CCCC3)cc2=O)C1,49.1
17,CCCn1nc2c(cc1=O)CN(CC(=O)N(C)c1nccs1)CC2,9.56
18,CC[C@@H](CO)NC(=O)c1cccc(CCC(C)(C)O)c1,5.78
19,COc1ccc2cccc(CC(=O)NCCCc3n[nH]c(C)n3)c2c1,-6.97
20,Cc1nc(N2CCCN(C(=O)c3ccsc3)CC2)c2cnn(C)c2n1,14.4
21,Nc1ncnc2nc(C3CCN(C(=O)Cc4ccc(F)cc4)C3)ccc12 (stereo unspecified),-19.9
22,CCN(CCO)C(=O)C1CCC(=O)N(CCc2cccc(F)c2)C1 (stereo unspecified),43.7
23,CN(CC(=O)N(C)C1CCCCC1)Cc1nc2c(cnn2C)c(=O)[nH]1,55.4
